Assay results as given in PubChem BioAssay (NCATS).
Results filed as inconclusive are left out. The source made the active and inactive calls. Calls come from the whole dose curve; as a rule, active = well fitted curve in the direction sought with a large enough effect; inconclusive = small, poorly fitted or top-dose-only effect, or another doubt; inactive = no such curve, though single readings can be large; an effect the other way counts as inactive or inconclusive.

What was measured:
[1] = OV-KATE Cancer Cell Toxicity qHTS against the NCATS CANVASS Library (AID 1347345); conditions: OV-KATE cells viability, CellTiter-Glo luminescence, 72 h; series mostly up to 38.3 µM
How it was run: (§1)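 In this cytotoxicity screen, 1000 cells per well rested 4 hours, then received compound (11 concentrations) for a 72-hour incubation; an ATP-dependent luminescent signal (CellTiter-Glo) was the endpoint.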

[2] = HPAF-II Cancer Cell Toxicity qHTS against the NCATS CANVASS Library (AID 1347346); conditions: HPAF-II viability, CellTiter-Glo ATP luminescence, 72 h; series mostly up to 38.3 µM; note: nearly all actives have a fitted effect of over 55% in size
How it was run: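 First, HPAF-II cells are plated (1000 cells/well) and held 4 h at 37 degrees C. Next, compounds are pin-transferred as an 11-point series. After 72 h, CellTiter-Glo is added and luminescence measured.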

[3] = UWB1.289 Cancer Cell Toxicity qHTS against the NCATS CANVASS Library (AID 1347347); conditions: UWB1.289 viability, CellTiter-Glo luminescence, 72 h; series mostly up to 38.3 µM; note: nearly all actives have a fitted effect of over 60% in size
How it was run: as §1

[4] = OV-SAHO Cancer Cell Toxicity qHTS against the NCATS CANVASS Library (AID 1347348); conditions: OV-SAHO viability, CellTiter-Glo luminescence, 72 h; series mostly up to 38.3 µM; note: nearly all actives have a fitted effect of over 55% in size
How it was run: as §1

[5] = Panc-1005 Cancer Cell Toxicity qHTS against the NCATS CANVASS Library (AID 1347349); conditions: Panc-1005 viability, CellTiter-Glo luminescence, 72 h; series mostly up to 38.3 µM; note: nearly all actives have a fitted effect of over 60% in size
How it was run: as §1

[6] = SW1088 Cancer Cell Toxicity qHTS against the NCATS CANVASS Library (AID 1347350); conditions: SW1088 viability, CellTiter-Glo luminescence, 72 h; at 38.3 µM (top of the series); note: nearly all actives have a fitted effect of over 75% in size
How it was run: as §1

[7] = U-118MG Cancer Cell Toxicity qHTS against the NCATS CANVASS Library (AID 1347351); conditions: U-118MG viability, CellTiter-Glo luminescence, 72 h; series mostly up to 38.3 µM
How it was run: as §1

[8] = COV-362 Cancer Cell Toxicity qHTS against the NCATS CANVASS Library (AID 1347352); conditions: COV-362 viability, CellTiter-Glo luminescence, 72 h; series mostly up to 38.3 µM
How it was run: (§2)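 First, 1000 cells go into each well and rest for 4 hours. Next, an 11-point dilution range is pinned in. Plates then incubate 72 hours before CellTiter-Glo addition and luminescence reading.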

[9] = A2780 Cisplatin Sensitive Ovarian Cancer Cell Toxicity qHTS against the NCATS CANVASS Library (AID 1347353); conditions: A2780 ovarian cancer viability, ATPLite luminescence, 72 h; series mostly up to 46.1 µM; note: nearly all actives have a fitted effect of over 60% in size
How it was run: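 Cells are plated at 750 per well and rest for 4 hours. Compounds are added across eleven concentrations, and incubated 72 hours before ATP is quantified by luminescence.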

[10] = UWB1.289-WTBRCA1 Cancer Cell Toxicity qHTS against the NCATS CANVASS Library (AID 1347354); conditions: UWB1.289-WTBRCA1 viability, CellTiter-Glo luminescence, 72 h; series mostly up to 38.3 µM
How it was run: as §2

[11] = HEK-293 Cancer Cell Toxicity qHTS against the NCATS CANVASS Library (AID 1347355); conditions: HEK-293 viability, CellTiter-Glo luminescence, 72 h; series mostly up to 46.1 µM; note: nearly all actives have a fitted effect of over 65% in size
How it was run: as §2

[12] = HPAF-II 24hr Apoptosis Induction qHTS against the NCATS CANVASS Library (AID 1347356); conditions: HPAF-II caspase-3/7 Caspase-Glo luminescence; series mostly up to 46.1 µM
How it was run: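 Cells seeded at 500 per well, then compounds pin-transferred in an 11-point concentration series. After 24 hours at 37 degrees C, Caspase-Glo 3/7 was added and luminescence measured following 15 min at room temperature.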

[13] = HEK293 18hr Apoptosis Induction qHTS against the NCATS CANVASS Library (AID 1347357); conditions: HEK293 caspase-3/7 Caspase-Glo luminescence; series mostly up to 46.1 µM
How it was run: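 Caspase-Glo 3/7 luminescence (15 min, room temperature) measured apoptosis after an 18-hour, 37 degrees C exposure of HEK293 cells (500 cells/well) to compounds in 11 points.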

[14] = HPAF-II 12hr Apoptosis Induction qHTS against the NCATS CANVASS Library (AID 1347358); conditions: HPAF-II caspase-3/7 Caspase-Glo luminescence; series mostly up to 46.1 µM
How it was run: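 Cells plated at 500 per well are dosed with compound and incubated 12 hours at 37 degrees C. Caspase-Glo 3/7 reagent is added and, after 15 min at room temperature, luminescence proportional to caspase activity is measured.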

[15] = HEK293 24hr Apoptosis Induction qHTS against the NCATS CANVASS Library (AID 1347359); conditions: HEK293 caspase-3/7 activation, Caspase-Glo luminescence; series mostly up to 46.1 µM
How it was run: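 HEK293 cells (500/well, DMEM + 10% FBS) were exposed to compounds in an 11-point series for 24 hours at 37 degrees C, then caspase-3/7 activity was read by Caspase-Glo DEVD luciferase luminescence after 15 min.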

[16] = HPAF-II 18hr Apoptosis Induction qHTS against the NCATS CANVASS Library (AID 1347360); conditions: HPAF-II caspase-3/7 luminescence; series mostly up to 46.1 µM
How it was run: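 Caspase-3/7 activation was measured with luminescent Caspase-Glo 3/7 reagent (15 min, RT) in HPAF-II cancer cells (500 cells/well). Before detection, cells had been treated for 18 h at 37 C with compounds (11 points).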

[17] = HEK293 12hr Apoptosis Induction qHTS against the NCATS CANVASS Library (AID 1347361); conditions: HEK293 caspase-3/7 Caspase-Glo luminescence; series mostly up to 46.1 µM
How it was run: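 HEK293 cells (500/well, DMEM + 10% FBS) were exposed to natural products across an 11-point series for 12 hours at 37 degrees C. Caspase-3/7 activity was then measured with DEVD luciferase luminescence after 15 min at room temperature.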

[18] = tested on: NAD(P)H diaphorase (Clostridium kluyveri); experiment: Diaphorse counterscreen qHTS: Assay Interference Panel against the NCATS CANVASS Library (AID 1347362); conditions: Diaphorase enzyme, resazurin to resorufin fluorescence; series mostly up to 57.5 µM
How it was run: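 Clostridium kluyveri diaphorase in PBS with 0.01% Tween-20 was preincubated 15 min at room temperature in the dark with compounds (11-point series). Resorufin fluorescence (ex 525/20, em 598/25) was read 5 min after adding resazurin/NADH.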

[19] = biological target: Luciferin 4-monooxygenase (Photinus pyralis) (UniProt P08659); experiment: Firefly luciferase counterscreen qHTS: Assay Interference Panel against the NCATS CANVASS Library (AID 1347363); conditions: purified firefly luciferase, luminescence inhibition, 5 min; series mostly up to 57.5 µM
Luciferin 4-monooxygenase (Photinus pyralis), sequence (P08659 whole entry, looked up): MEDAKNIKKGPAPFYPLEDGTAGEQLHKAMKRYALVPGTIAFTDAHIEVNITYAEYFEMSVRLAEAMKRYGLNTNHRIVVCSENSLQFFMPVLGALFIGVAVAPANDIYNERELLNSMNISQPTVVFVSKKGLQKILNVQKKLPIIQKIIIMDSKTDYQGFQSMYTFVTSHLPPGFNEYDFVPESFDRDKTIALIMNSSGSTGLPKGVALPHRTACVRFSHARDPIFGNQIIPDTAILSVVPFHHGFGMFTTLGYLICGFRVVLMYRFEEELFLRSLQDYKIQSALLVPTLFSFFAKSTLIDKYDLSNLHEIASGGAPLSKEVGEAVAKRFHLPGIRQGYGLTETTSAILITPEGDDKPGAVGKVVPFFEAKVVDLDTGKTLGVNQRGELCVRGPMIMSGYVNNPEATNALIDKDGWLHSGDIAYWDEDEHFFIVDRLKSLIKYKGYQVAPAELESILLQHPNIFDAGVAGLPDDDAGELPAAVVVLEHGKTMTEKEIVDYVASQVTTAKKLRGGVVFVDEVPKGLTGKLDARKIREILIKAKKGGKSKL
How it was run: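 Purified P. pyralis luciferase was added to compounds (11-point series) preincubated 15 min at room temperature with substrate containing 0.013 mM D-luciferin and 0.013 mM ATP; luminescence was read after 5 min.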

[20] = KB-8-5-11 Cancer Cell Toxicity qHTS against the NCATS CANVASS Library (AID 1347364); conditions: KB-8-5-11 MDR cells viability, CellTiter-Glo, 72 h; series mostly up to 46.1 µM; note: nearly all actives have a fitted effect of over 75% in size
How it was run: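 Terse: KB-8-5-11, 500 cells/well, 72 hr, 37C/5% CO2, 11-pt titration, CellTiter-Glo readout; confirmatory runs ± 1uM tariquidar in medium.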

Measured: outcome

COC(=O)[C@@H]1[C@H]2C[C@H]3c4[nH]c5ccccc5c4CCN3C[C@@H]2CC[C@@H]1O
inactive: all assays above

O=c1cc(-c2ccccc2)oc2cc(O)c(O)c(O)c12
not listed: [3] | [6] | [18] | [19]
inactive: all other assays above

O=C(O)C(O)Cc1ccc(O)c(O)c1 (stereo not drawn)
not listed: [5] | [11] | [18]
inactive: all other assays above
